High-throughput results: PubChem BioAssay, National Center for Advancing Translational Sciences (NCATS)
An excerpt weighted towards active compounds, which were near 17% of everything screened.
TDP1 cell CPT = DT40-hTDP1 cell growth loss with CPT | 420,000 compounds, 12% hits | Potency, µM (highest dose often 46.2 µM), inactives show at the top dose activity change, negative = growth inhibition, usual class: inhibitors | chicken DT40 Tdp1-/-;hTDP1 cells + 20 nM CPT, ATP luminescence, 48 h | AID 686979; also: % is scaled to controls: 0 for no effect and ±100 for the full control effect; nearly all actives have a fitted effect of over 55% in size
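Chicken DT40 Tdp1-/- cells stably complemented with human TDP1 were seeded at 400 cells/well in medium containing 20 nM camptothecin, exposed to pin-transferred compounds, and grown at 37 °C for at least 48 hr. Viability was read as ATP luminescence.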
ClpP mod = qHTS Assay for Activators of ClpP; AID 651965, 2013; Potency, µM (doses to about 57.5 µM), for inactives: at the highest dose activity change, negative = active; purified B. subtilis ClpP, FRET peptide cleavage, 20 min; ATP-dependent Clp protease proteolytic subunit (Bacillus subtilis (strain 168)), P80244; 340,000 compounds, 1.9% hits; active = well fitted falling curve with a large enough effect; inconclusive = small, poorly fitted or top-dose-only effect; inactive = no such curve, though single readings can be large or run the other way; also: the source files actives as falling curves though it sought activators and does not explain the sign; nearly all actives have a fitted effect of over 65% in size
Target sequence (P80244 whole entry, looked up): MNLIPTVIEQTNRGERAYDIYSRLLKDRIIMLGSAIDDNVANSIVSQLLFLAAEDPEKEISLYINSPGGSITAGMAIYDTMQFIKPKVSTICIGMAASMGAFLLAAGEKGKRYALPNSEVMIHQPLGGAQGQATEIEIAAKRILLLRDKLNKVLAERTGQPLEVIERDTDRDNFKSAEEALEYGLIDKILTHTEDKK
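ClpP 10 microg/mL final, pH 8 Tris/KCl buffer with BSA, glycerol, Tween-20; compound pinned in; FRET-FV substrate; RT 20 min; Ex320/Em430; ΔFRET vs ADEP 5.8 microM, DMSO, no enzyme.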
TDP1 inh = TDP1 (human) enzyme inhibition. recombinant TDP1, AlphaScreen DNA substrate cleavage. Potency, µM (series often up to 130 µM), without a hit: at the top dose activity change, negative = inhibition, usual class: inhibitors. 350,000 compounds, 0.28% hits; also: % is scaled to controls: 0 for no effect and ±100 for the full control effect; nearly all actives have a fitted effect of over 40% in size
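AlphaScreen read-out: signal falls as enzyme removes the 3' tyrosine-FITC from a 5'-biotinylated DNA oligo (15 nM, 5 min, RT). Enzyme was E. coli-made recombinant Tdp1 at 1 nM, exposed to compound for 15 min beforehand; beads 10 ug/ml, 10 min.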
TDP1 cell noCPT = qHTS for Inhibitors of human tyrosyl-DNA phosphodiesterase 1 (TDP1): qHTS in cells in absence of CPT | 420,000 compounds, 15% hits | Potency, µM (titrated, usually from 46.2 µM), without a hit: at the top dose activity change, negative = growth inhibition, actives largely listed as inhibitors | DT40 Tdp1-/- hTDP1 cells, no CPT, ATP luminescence, 48 h; also: % is scaled to controls: 0 for no effect and ±100 for the full control effect; nearly all actives have a fitted effect of over 55% in size
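Readout: luminescence from CellTiter-Glo after 30 min in the dark at RT. Cells: DT40 Tdp1-/- with stable hTDP1, 400/well. Exposure: compounds alone, ≥48 hr, 37 °C.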
An asterisk follows results filed as active; ? = inconclusive; nt = not tested or not shown; ! = not active in a repeat; [ ] = remark or other dose. Unless noted, calls follow the shape of the dose curve; as a rule, active = well fitted curve in the direction sought with a large enough effect; inconclusive = small, poorly fitted or top-dose-only effect, or another doubt; inactive = no such curve, though single readings can be large; an effect the other way counts as inactive or inconclusive. Potency is read from the fitted curve at half-maximal effect.

SMILES | TDP1 cell CPT | ClpP mod | TDP1 inh | TDP1 cell noCPT
COc1ccc(N=Cc2nc(-c3ccco3)oc2O)cc1 | ? | 1% | 2% | 29µM*
COc1ccccc1CNC(=O)C1CC(c2c(Cl)cccc2Cl)=NO1 (stereo not drawn) | -26% | -1% | 6% | -29%
Cc1n[nH]c(=O)n1-c1ccc(OCc2ccccc2)cc1 | 0% | nt | 0% | -16%
CCc1nn(CC(=O)NCCN(CC)CC)c(=O)c2cc3occc3n12 | ? | -12% | 3% | -37%
COc1cc(Cl)ccc1OCc1cc(C(=O)N2CCN(C3CCCCC3)CC2)no1 | ? | 0% | nt | 23µM*
O=C(Nc1cccc(NC(=O)c2cccs2)c1)c1ccc2c(c1)OCCO2 | ? | 0% | 8% | ?
CCn1cc(C(=O)NCCCN2CCCC(C)C2)c(=O)c2cc(S(=O)(=O)N3CCc4ccccc4C3)ccc21 (stereo not drawn) | 23µM* | nt | 3% | ?
CNS(=O)(=O)Cc1ccc2[nH]cc(CCN(C)C)c2c1 | 5.8µM*! | 1% | 12%[56.1 µM] | 4.6µM*!
Cc1cccc(N(C)C(=O)CN(C)S(=O)(=O)c2ccc3[nH]c4c(c3c2)CCCC4)c1 | 23µM* | -15% | 9% | ?
Cc1ccc(Oc2c(C=O)c3ccccc3n2C)cc1 | 3.3µM* | -1% | 0% | ?
COc1ccc(N(CC(=O)N2CCN(C)CC2)S(=O)(=O)c2cc(C)ccc2OC)cc1Cl | 2% | -6% | 3% | -5%
O=C(COC(=O)c1cc(F)cc(F)c1)NCCCc1ccccc1 | -2% | 2% | nt | 7%
O=[N+]([O-])c1ccc(Sc2nccn2Cc2ccccc2)c([N+](=O)[O-])c1 | 6.5µM* | 0% | 8% | 5.8µM*
COc1cc(C)c(CN2CCN(CC(=O)Nc3ccccc3C(=O)NC3CC3)CC2)cc1OC | -28% | 1% | 2% | -5%
COc1ccc(N(CC(=O)Nc2ccc(S(=O)(=O)N3CCOCC3)cc2)S(=O)(=O)c2ccccc2)cc1 | 16µM* | 2% | 5% | 18µM*
O=C1c2[nH]nc(-c3ccccc3O)c2C(c2cccc(Cl)c2)N1Cc1cccnc1 (stereo not drawn) | ? | -2% | 5% | ?
Nc1[nH]c(C(=O)c2ccccc2)c(-c2ccc(Cl)cc2Cl)c1C(=O)c1ccc(Cl)c(Cl)c1 | 18µM* | -4% | nt | ?
Nc1nnc(-c2ccc([N+](=O)[O-])o2)s1 | 18µM* | nt | nt | 9.2µM*
Cc1ccc2cc3c(N)c(C(=O)Nc4c(C)[nH]c(=O)[nH]c4=O)sc3nc2c1 | 18% | 16µM* | nt | 15%
Cc1ccc(NC(=O)CSC2=Nc3ccccc3C3=NC(Cc4ccccc4)C(=O)N23)cc1C (stereo not drawn) | 9.2µM* | -22% | 6% | 13µM*
COc1cc(C(O)c2nc(-c3cccc(C#N)c3)cs2)ccc1F (stereo not drawn) | ? | 2% | nt | ?
COc1cc(Cl)cc(/C=N/NC(N)=O)c1O | -3% | nt | 5% | -13%
Oc1ccc(/C=N/N2CCN(C3c4ccccc4-c4ccccc43)CC2)c(O)c1 | 10% | nt | 8% | ?
O=C(COc1cc(F)ccc1[N+](=O)[O-])NCCCc1ccccc1 | -5% | nt | 8% | -20%
Cc1ccc(S(=O)(=O)N2CCOCC2)cc1C(=O)Nc1ccc(N2CCCCCC2)cc1 | 4.6µM* | -2% | 12% | 4.6µM*
SMILES | TDP1 cell CPT | ClpP mod | TDP1 inh | TDP1 cell noCPT
Cn1c(C(=O)NCCN2CCN(c3ccccc3F)CC2)cc2c(=O)n(C)c3ccccc3c21 | 18µM* | -17% | 1% | 23µM*
COc1ccc(S(=O)(=O)N2CCCCC2)cc1NC(=O)c1cccs1 | -21% | -2% | 0% | 4%
COc1ccc(Nc2c3c(nc4ccccc24)CCC3)cc1 | ? | 1% | nt | 21µM*
c1ccc2c(-c3nc(C4CCCCC4)no3)cc(-c3ccncc3)nc2c1 | ? | ? | -2% | 23µM*
Cc1ccc(CNC(=O)c2ccc(N3CCCC3)c(NC(=O)Nc3ccc(F)c(Cl)c3)c2)cc1 | -2% | ? | 4% | -8%
O=C(Nc1ccc(F)cc1)C(c1cc2ccccc2o1)N1CCN(CC(=O)N2CCCC2)CC1 (stereo not drawn) | ? | 1% | nt | -21%
COc1ccc(-c2coc3c(C(=O)NCC4CC4)cccc23)c(C)c1 | 6.5µM* | -8% | nt | 26µM*
COCCN(Cc1cc2cc(C)c(C)cc2nc1Cl)C(=O)Nc1ccccc1 | ? | -11% | 6% | ?
Cc1ccccc1NC(=O)c1sc2nc3c(c(-c4ccco4)c2c1N)CCC3 | ? | 1% | 1% | ?
O=C(COC(=O)CCNS(=O)(=O)c1ccccc1)NC(=O)c1ccccc1 | 0% | -1% | nt | -14%
CCC1(O)CC2CN(CCc3c([nH]c4ccccc34)C(C(=O)OC)(c3cc4c(cc3OC)N(C=O)C3C(O)(C(=O)OC)C(OC(C)=O)C5(CC)C=CCN6CCC43C65)C2)C1 (stereo not drawn) | 0.092µM* | ? | nt | 0.15µM*
CCN(CC)CCCN(Cc1cc2ccc(C)c(C)c2[nH]c1=O)C(=O)NC1CCCCC1 | ? | 28µM* | -4% | ?
CN(C)/C=C1\C=Cc2ccccc21 | ? | -5% | nt | 13µM*
c1ccc2c(c1)[nH]c1c(N3CCC4(CC3)OCCO4)ncnc12 | 16µM* | 28µM* | 3% | 7.3µM*
Cn1c(=O)n(C)c2cc(N3CCOCC3)c(NC(=O)c3cccc(Cl)c3)cc21 | 12% | -1% | 2% | 26%
CC(C)(C)c1cc(NCc2ccccn2)n2ncc(-c3ccc(Cl)cc3)c2n1 | ? | 4% | 4% | 16µM*
CCC(C)c1ccccc1NC(=O)COC(=O)C1=COCCO1 (stereo not drawn) | 9% | nt | 3% | -19%
CC(C)C(c1nnnn1Cc1ccc(F)cc1)N1CCN(C(=O)c2ccco2)CC1 (stereo not drawn) | ? | ? | 4% | 16µM*
CCCCn1nnnc1C(c1cc2ccccc2o1)N1CCN(c2c(C)cccc2C)CC1 (stereo not drawn) | ? | -2% | nt | 18µM*
COc1ccc2c(c1)Sc1ccccc1N2 | ? | nt | 15% | 16µM*
COc1ccccc1Cc1c(-c2ccc(C)cc2)nc2ccc(Cl)cn12 | ? | -20% | nt | 0.46µM*
CCOC(=O)Cc1csc(NC(=O)c2cccc(OC)c2)n1 | -29% | 0% | 7% | ?
COc1cc(OC)cc(-c2cc3nc(C)c(CCC(=O)Nc4ccccc4OC)c(C)n3n2)c1 | ? | -17% | 5% | 23µM*
O=[N+]([O-])c1ccc(N2CCCCC2)cc1NCCOc1ccccc1 | 29µM* | -3% | 7% | 18µM*
COc1ccc(N2CCN(C3CCCN(C(=O)CN4CCOC4=O)C3)CC2)cc1 (stereo not drawn) | 13% | -6% | 3% | 16%
SMILES | TDP1 cell CPT | ClpP mod | TDP1 inh | TDP1 cell noCPT
c1cncc(CNc2nc(-c3ccc4c(c3)OCO4)nc3ccccc23)c1 | ? | nt | 0%[56.1 µM] | ?
COc1cccc([C@@H]2Oc3ccc(OC)cc3/C(=N/OC[C@@H](O)COCc3ccco3)[C@@H]2O)c1 | nt | nt | 10%[21 µM] | nt
S=c1[nH]nc(CCCc2n[nH]c(=S)o2)o1 | 13% | nt | nt | 0%
CC(C)c1ccc(NC(=O)CSc2nc3ncccc3[nH]2)cc1 | ? | -1% | 2% | 26µM*
Cn1c(SCC(=O)Nc2ccc(F)cc2)nc2c([nH]c3ccccc32)c1=O | 18µM* | -4% | 3% | ?
O=C(COc1ccc(Cl)cc1)Nc1nnc(S(=O)(=O)N2CCc3ccccc32)s1 | ? | 1% | 0% | 18µM*
